Rows were chosen to be rich in hits. Some 2.4% of all compounds tested hit in one or more screens of this group.
D2 ag-1 – agonists of human D2 dopamine receptor; activation, % at 2 µM; 340,000 tested, 0.53% active; AID 485358; HEK293 T-REx D2 cells, calcium flux agonist mode; P14416;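 active means activation over 3 SD above normal in the single-dose calcium agonist read, cut at about 30% in these data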
Target sequence (P14416 whole entry, looked up): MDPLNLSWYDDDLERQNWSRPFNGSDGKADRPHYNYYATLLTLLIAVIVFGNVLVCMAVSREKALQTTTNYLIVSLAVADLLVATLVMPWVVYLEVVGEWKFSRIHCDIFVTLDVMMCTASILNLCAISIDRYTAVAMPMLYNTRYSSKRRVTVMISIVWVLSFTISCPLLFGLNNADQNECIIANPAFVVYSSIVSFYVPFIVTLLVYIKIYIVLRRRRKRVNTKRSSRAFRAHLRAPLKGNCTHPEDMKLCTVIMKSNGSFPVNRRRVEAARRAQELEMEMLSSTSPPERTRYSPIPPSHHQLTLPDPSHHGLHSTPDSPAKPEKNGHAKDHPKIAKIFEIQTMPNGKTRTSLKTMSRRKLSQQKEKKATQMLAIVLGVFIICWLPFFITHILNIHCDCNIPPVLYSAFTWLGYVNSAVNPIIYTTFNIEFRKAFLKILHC
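Calcium-flux readout, 1 cycle/sec over 180 s following compound pin transfer, in inducible HEK293 Trex D2 cells (force-coupled); dopamine controls included. Positive calcium responses during this window marked compounds as potential agonists.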
D2 antag – antagonists of human D2 dopamine receptor. P14416. HEK293 TREx D2 cells, calcium flux, dopamine EC80. inhibition, % at 10 µM. 340,000 tested, 2% active; in the data active means inhibition above about 30%; inactive means below that, where a call was filed
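Compounds are added to dye-loaded, induced HEK293 T-REx cells coupled to calcium release via D2; after a 3 min kinetic read an EC80 dopamine stimulus is given and fluorescence is recorded for 3 more min.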
D2 PAM-1 – human D2 receptor positive allosteric modulation. DiscoveRx D2 beta-arrestin cells, luminescence, 90 min; 100% = 57 uM dopamine signal. potentiation, % (no concentration beside the values). 360,000 tested, 0.23% active. AID 624464; in the data active means potentiation above about 50%
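PathHunter D2 cells, attached overnight at 37 deg C, received compound in DMSO plus dopamine at EC20 (50 nM final) for 90 min at 37 deg C. Beta-arrestin recruitment was read as luminescence after 1 h with detection reagent at ambient temperature.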
D2 PAM-2 – positive allosteric modulators of human D2 dopamine receptor | P14416 | 340,000 tested, 0.34% active | potentiation, % at 10 µM | HEK293 T-REx D2, calcium flux, EC20 dopamine potentiation;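 active means potentiation over 3 SD above the plate norm, cut at about 30% in these data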
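Tetracycline-induced HEK293 T-REx cells force-coupled to calcium signalling expressed D2; compounds were pin-added after a 10 s baseline, read kinetically 180 s, then an EC20 dopamine challenge followed with a further 180 s calcium read.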
D2 ag-2 – agonists of human D2 dopamine receptor (beta-arrestin); P14416; DiscoveRx PathHunter D2 beta-arrestin, luminescence, 90 min; 100% = 57 uM dopamine signal; activation, % (concentration not given with the values); 360,000 tested, 0.084% active; AID 624465; in the data active means activation above about 40%
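DiscoveRx PathHunter D2 beta-arrestin cells (2,100/well) attached overnight, then compound-stimulated 90 min at 37 C in HBSS/10 mM HEPES/0.1% Tween-20 buffer; beta-galactosidase complementation read by luminescence after 1 h at ambient temperature. Dopamine 57 uM final (EC100) as control.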
Numbers stand for hits; - = inactive; ? = inconclusive; . = not tested or not shown.

SMILES | D2 ag-1 | D2 antag | D2 PAM-1 | D2 PAM-2 | D2 ag-2
COc1ccc(C(=O)NCC(c2ccco2)N(C)C)cc1S(=O)(=O)NCc1ccc(Cl)cc1 (configuration not stated) | - | 78 | - | - | -
COc1cc(OC)cc(C(=O)Nc2ccc([N+](=O)[O-])cn2)c1 | - | 50.2 | - | - | -
CCCn1c(=O)c2sccc2n2c(CCCC(=O)Nc3ccccc3F)nnc12 | - | . | . | - | .
O=c1c2ccccc2oc2nc(-c3ccco3)n(CCc3ccccc3)c(=O)c12 | - | - | . | - | .
O=C(CCn1c(=O)sc2ccccc21)NCc1cccs1 | - | 32 | - | - | -
CC(C)CNS(=O)(=O)c1ccc(OCC(=O)Nc2ccc3c(c2)OCCO3)cc1 | - | - | - | - | -
O=C(CCCCCn1c(=S)[nH]c2ccc(N3CCOCC3)cc2c1=O)NCc1cccc(Cl)c1 | - | - | - | 38.9 | -
Cc1cc(-c2onc3ccc(Cl)cc23)ccc1O | - | - | 96.6 | - | ?
Cc1cc(C)c(NC(=O)CSCc2c(C)noc2C)c(C)c1 | - | 49 | - | - | -
c1ccc2c(c1)OCC(CNCC1COc3ccccc3O1)O2 (configuration not stated) | 37 | 64 | - | - | -
CC(C)/C=C(/C(=O)c1ccc(Cl)cc1Cl)n1cncn1 | - | - | - | - | 46
O=C(CNC(=O)c1ccccc1)N/N=C/c1cn[nH]c1-c1ccccc1 | - | - | - | - | -
O=C(N/N=C/c1cccc([N+](=O)[O-])c1)c1cc2ccccc2o1 | - | 33 | - | - | -
COc1ccc(-c2cn(/N=C/c3ccc(Cl)cc3Cl)c(N)n2)cc1 | - | - | - | - | -
CCn1nc(NC(=O)c2ccncc2)c2cc3ccc(C)cc3nc21 | - | - | - | - | -
COCCCNC(=O)Cn1c(=O)n(-c2cccc(C)c2)c(=O)c2c3c(sc21)CN(C(C)=O)CC3 | - | . | . | - | .
Cc1ccc(CNC(=O)CN2CCCN(Cc3ccc(F)cc3)S2(=O)=O)cc1 | - | . | . | - | .
COc1ccc(Cl)c2c1[nH]c1nc(SCc3cccnc3)nnc12 | - | - | - | - | -
Cc1ccc(CN2CCN(CC(=O)NC(C)CCc3ccccc3)C2=O)cc1 (configuration not stated) | - | - | - | 30 | -
Cc1cccc(-c2nc3c4ccccc4nc(N4CCN(c5cccc(Cl)c5)CC4)n3n2)c1 | . | . | . | - | .
CCOC(=O)C(=O)Nc1ccc(S(=O)(=O)Nc2nccc(C)n2)cc1 | . | . | - | . | -
CCn1c(SCC(=O)NCc2ccc3c(c2)OCO3)nnc1-c1c[nH]c2ccccc12 | - | - | - | 34 | -
COc1ccc(OCCN2CCN(C(=O)c3ccc(OC(F)F)c(OC)c3)CC2)cc1 | - | - | - | - | -
Cc1cccn2c(=O)c(/C=C(\C#N)c3nc4ccccc4s3)c(Oc3ccc(Br)cc3)nc12 | - | . | . | - | .
COc1cc(Nc2ncc3c(n2)CCN(Cc2ccc(OC(C)C)c(OC)c2)C3)cc(OC)c1 | - | . | . | - | .
O=C1CSC(=Nc2cccc([N+](=O)[O-])c2)N1 | - | 42.8 | - | - | -
